S2 tox: Viability Counterscreen for Primary qHTS for Inhibitors of ATXN expression | S2 cells (HEK-293 line with an ATXN2-luciferase reporter) viability, CellTiter-Fluor protease fluorescence, 24 h | Potency, µM (top dose mostly 56.7 µM), actives largely listed as cytotoxic | 0.49% of 400,000 active | AID 651635, 2014; further: nearly all actives have a fitted effect of over 40% in size
TGFb SMAD3 inh: qHTS for Inhibitors of TGF-b; HepG2 CAGA-GFP TGF-b/SMAD3 reporter, GFP fluorescence, 18 h; TGF-beta stimulated, 500 pg/mL final; Potency, µM (top dose mostly 46.1 µM), for the others: at the top dose activity, negative = inhibition, hits mostly inhibitors; 1.2% of 410,000 active; further: on the % scale 0 is the no-effect control and ±100 the full control effect; nearly all actives have a fitted effect of over 65% in size
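Inhibition of TGF-beta-driven CAGA-GFP reporter expression in HEPG2 cells is measured by cellular GFP fluorescence after 18 h stimulation with 500 pg/mL recombinant TGF-beta in 1% FBS medium at 37 degrees C.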
HT1080 IDH1KD tx: qHTS for induction of synthetic lethality in tumor cells producing 2HG: qHTS for the HT-1080-IDH1KD cell line. 2% of 360,000 active. AID 686971, 2013. HT-1080 IDH1 knockdown viability, ATP luminescence, 48 h. Potency, µM (top dose mostly 46.1 µM), for inactives: at the top dose activity, negative = toxicity, hits mostly cytotoxic;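 further: 0% = DMSO wells and -100% = cell-free medium wells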
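Viability of IDH1-knockdown HT-1080 fibrosarcoma cells was assessed by CellTiter-Glo after 48 h at 37 °C with titrated compound; concentration-effect curves were classified by fit quality and response size.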
HepG2 tox: qHTS for Inhibitors of TGF-b: Cytotox Counterscreen. 0.76% of 410,000 active. HepG2 CAGA-GFP viability, ATP luminescence, 18 h. AID 588856, 2011. Potency, µM (series often up to 46.1 µM), for the others: top-dose activity change, negative = cytotoxicity, actives largely listed as cytotoxic
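CellTiter-Glo luminescence gave cytotoxicity after 18 hours at 37 degrees C. The cells were HepG2 CAGA-GFP in 1% FBS DMEM, stimulated with 500 pg/mL TGF-beta after compound addition. %Activity was normalised to no-cell wells (complete cell-killing) and DMSO (no toxicity), and curves were fitted and classified.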
ATXN2 expr inh: Primary qHTS for Inhibitors of ATXN expression | HEK-293 ATXN2-luciferase reporter, luminescence, 24 h | Potency, µM (top dose mostly 57 µM), for the others: top-dose activity change, negative = inhibition, most hits filed as inhibitors | 0.72% of 360,000 active; further: on the % scale 0 is the no-effect control and ±100 the full control effect; nearly all actives have a fitted effect of over 55% in size
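qHTS (up to 57 uM final) was run with 24 h compound exposure of reporter cells at 37 °C. Each well was multiplexed: SteadyGlo luminescence measured ATXN2-luciferase expression after a fluorogenic Gly-Phe-AFC viability readout (25 uM final).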
HT1080-NT tox: qHTS for induction of synthetic lethality in tumor cells producing 2HG: qHTS for the HT-1080-NT fibrosarcoma cell line | 1.6% of 360,000 active | HT-1080-NT fibrosarcoma viability, CellTiter-Glo ATP luminescence, 48 h | Potency, µM (series often up to 46.1 µM), for inactives: at the top dose activity, negative = less viability, most hits filed as cytotoxic;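 further: NT is the 2HG producing partner of a matched IDH1 knockdown line; 0% = DMSO-treated cells and -100% = media-only wells without cells; nearly all actives have a fitted effect of over 55% in size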
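A 48-hour cytotoxicity screen used HT-1080-NT cells plated 2 hours before compound delivery. ATP-based CellTiter-Glo luminescence measured viability, normalized to DMSO and no-cell controls.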
* marks the source's active call; other numbers are inactive results; i = inactive; ? = inconclusive; · = no result given; ! = not active in a repeat. Compounds with a hit are over-represented: about 3.9% of the library has one in this group of screens. The call rests on the fitted dose curve; in most records, active means well fitted curve in the direction sought with a large enough effect; inconclusive means small, poorly fitted or top-dose-only effect, or another doubt; inactive means no such curve, though single readings can be large; an effect the other way counts as inactive or inconclusive. Potency means the concentration at half of the fitted maximal effect.

SMILES | S2 tox | TGFb SMAD3 inh | HT1080 IDH1KD tx | HepG2 tox | ATXN2 expr inh | HT1080-NT tox
Cc1ccc2c(CC(=O)N3CCOc4ccc(CN5CCOCC5)cc4C3)cc(=O)oc2c1 | i | · | · | · | · | ·
N#C/C(=C\c1c[nH]c2ccc(Br)cc12)c1ccccn1 | i | ? | ? | -91% | 12% | 26µM*
COc1ccc(NS(=O)(=O)c2cc(NC(=O)c3cnc(C)cn3)ccc2N2CCCC2)cc1 | ? | -1% | 0% | 6% | -5% | -19%
Cc1ccc2[nH]c(CN3CCC(CO)(CC4CCCCO4)CC3)c(C)c2c1 (stereo not given) | i | 0% | 13µM* | -10% | 70% | ?
COc1cccc(CCNC(=O)c2cnc3sc(N4CCCCCC4)nn3c2=O)c1 | i | -16% | · | -13% | 1% | ·
COc1ccc(S(=O)(=O)Nc2ccc3c(c2)CCC3)cc1 | i | 11µM* | ? | -31% | -18% | ?
Cc1ccc(NC2=Nc3ccccc3N3C2=Nc2c(c(C)nn2-c2ccccc2)C3c2ccc(O)c(O)c2)cc1 (stereo not given) | i | ? | ? | -95% | ? | 23µM*
CS(=O)(=O)Nc1cccc(NC(=O)C2Cc3c(-c4ccccc4)ccnc3O2)c1 (stereo not given) | i | -12% | ? | -60% | 0% | 2.3µM*
Cc1ccc(-c2cc(-c3cccc(F)c3)n[nH]2)c(O)c1 | i | ? | ? | -30% | 96% | ?
CC(=NNC(=O)c1ccncc1)c1ccccc1O | i | 0% | ? | -13% | ? | ?
CC1=NN(c2ccc(Cl)cc2)C(=O)C1C(c1ccccc1O)c1c(C)[nH]n(-c2ccc(Cl)cc2)c1=O (stereo not given) | i | ? | ? | -45% | -13% | 23µM*
COc1ccc([C@H]2CC(=O)C=C(c3ccnc4ccc(Cl)cc34)C2)cc1 | ? | ? | 3.7µM* | -27% | 0% | 18µM*
COc1ccc(NC(=O)CCS(=O)(=O)c2nc(-c3cccs3)cc(C(F)(F)F)n2)cc1OC | · | 16µM* | · | -106% | · | ·
Cc1ccc(CN2CCC(CO)(CC3CCCCO3)CC2)o1 (stereo not given) | ? | ? | 13% | -5% | -12% | 7%
O=C(N/N=C\c1cc(Br)ccc1O)c1ccc(S(=O)(=O)N2CCCCC2)cc1 | · | ? | 2.1µM* | -24% | ? | ?
O=C(c1ccco1)N1CCN(C(=O)c2cc(-c3ccccc3)nc3ccccc23)CC1 | i | -15% | -16% | -26% | 11% | -22%
CCc1cccc2c(C(=O)C(NCCCOC)c3ccccc3)c[nH]c12 (stereo not given) | i | -23% | ? | -14% | -12% | 16µM*
Cc1c(C(=O)Nc2ccc(S(=O)(=O)N(C)C3CCN(C)CC3)cc2)oc2ccccc12 | ? | ? | -11% | -47% | ? | -10%
Cc1ccc(Nc2nc(NCC3CC3)nc3ccsc23)c(C)c1 | · | ? | 6.5µM* | -14% | ? | 12µM*
O=C(CN1C(=O)c2ccccc2S1(=O)=O)c1ccc(OC(F)F)cc1 | i | 11% | 5% | 6% | 2µM* | 1%
O=C1OC(c2ccccc2)(c2ccc(O)cc2)c2ccccc21 (stereo not given) | i | -10% | ? | -10% | 2% | 21µM*
COc1ccc(-c2coc3c(C(=O)NCc4ccc(F)c(F)c4)cccc23)c(C)c1 | i | -22% | 13µM* | -16% | -16% | 13µM*

Assay outcomes deposited in PubChem by National Center for Advancing Translational Sciences (NCATS).
